Calls of active or inactive are those of the source. No stated cut-off is given here; in the data, active means fold change mostly below about -2 (no sharp cut-off); inactive means mostly above about -1.8.
Assay: TERT promoter activity modulators, primary screen, cell-based, luciferase reporter, human (AID 1259240)
Settings: A2780 TERT promoter luciferase reporter, 16 h; at 20 µM, fold versus average of vehicle-only wells

Structure (SMILES)	fold change	outcome
NC(=O)C1CCN(C(=O)CN2C(=O)COc3ccc(S(=O)(=O)N4CCCC4)cc32)CC1	1.05 (inactive)	–
CCOC(=O)CSc1nc(SCC(=O)OCC)c2c3c([nH]c2n1)CCCC3	1.35 (inactive)	–
Cc1nc2c(-c3ccc(F)cc3)c(C)nn2c(C)c1CCC(=O)NC(C)C	-1.28 (inactive)	–
CCN1C(=O)N/C(=C/c2cn(CC(=O)Nc3ccc(Cl)cc3)c3ccccc23)C1=O	-1.87 (inactive)	–
Cc1ccccc1Cn1nc(C)c(NC(=O)c2cc(C3CC3)on2)c1C	-1.04 (inactive)	–
CCOc1cc2c(cc1OCC)C(c1cc(OC)c(OC)c(OC)c1)CC(=O)N2 (centres undefined)	-1.02 (inactive)	–
O=C(OCCCN=C1NS(=O)(=O)c2ccccc21)c1cccs1	–	active
O=C(CN1C(=O)COc2ccc(S(=O)(=O)N3CCOCC3)cc21)N1CCOCC1	-2.24 (active)	–
Brc1ccc2c(c1)CN(Cc1ccc3c(c1)OCO3)CO2	-1.55 (inactive)	–
COc1ccc(-n2c(C)c(C(C)=O)c3cc(OCC(N)=O)ccc32)cc1	-1.38 (inactive)	–
NC(=O)C1CCN(C(=O)CCCc2nnc3n4nc(-c5ccccc5)nc4c4ccccc4n23)CC1	-1 (inactive)	–
COc1cccc(/C=c2\sc3nc(-c4ccco4)nn3c2=O)c1OC	1.43 (inactive)	–
CC1=CC2=NC(=O)/C(=C\c3cc(C)n(-c4ccccc4F)c3C)C(=N)N2O1	-1.81 (inactive)	–
CC1CC(C)CN(C(=O)Cn2c(=O)oc3cc(S(=O)(=O)NC4CCCC4)ccc32)C1 (centres undefined)	1.02 (inactive)	–
Nc1cc(-c2ccccc2)nn1S(=O)(=O)c1ccc(Br)cc1	1.63 (inactive)	–
O=C(CSc1nc(-c2ccco2)cc(C(F)(F)F)n1)N1CCOCC1	-2.11 (active)	–
CCNC(=O)CC1C(=O)N(c2ccc(F)cc2)C(=O)N1CCC(C)C (centres undefined)	1.24 (inactive)	–
Cc1ccc(C(C)C)cc1OCC(O)Cn1cnc2ccccc21 (centres undefined)	-1.17 (inactive)	–
COc1ccc(Cl)cc1N1CC(O)=C(c2nc3ccccc3c(=O)[nH]2)C1=N	–	inactive
COc1ccc(C2CC(c3cccs3)=NN2C(=O)CSc2ncnc3ccccc23)cc1 (centres undefined)	1.14 (inactive)	–

Structure (SMILES)	fold change	outcome
CC(=O)c1cccc(Nc2nc(-c3c(C)nc4cc(C)ccn34)cs2)c1	-2.84 (active)	–
CNC(=O)c1ccc(-c2nn(C)c(=O)c3ccccc23)cc1	-1.06 (inactive)	–
c1ccc(CN2CCN(c3nnc(Cc4cccnc4)c4ccccc34)CC2)cc1	1.04 (inactive)	–
Cn1c(=O)[nH]c(=O)c2c1nc(NCCc1ccccc1)n2CCO	-1.23 (inactive)	–
Cc1ccc(-c2nc3cnccn3c2Nc2ccccc2C)o1	-1.64 (inactive)	–
CCOC(=O)C(C)Sc1nnc(-c2c[nH]c3ccccc23)n1CC (centres undefined)	–	inactive
Clc1ccc(CNc2ncnc3nc[nH]c23)cc1	2.09 (active)	–
Cc1nnc(NC(=O)Cn2c(=O)sc3ccccc32)s1	-1.03 (inactive)	–
O=C1C(=O)N(CC(=O)N2CCCCC2)c2ccccc21	1.04 (inactive)	–
CCOC(=O)c1c(C=O)c2ccccc2n1C	1.15 (inactive)	–
CCC(CO)NS(=O)(=O)c1ccc(OC)c(-c2nnc3c4ccccc4c(C)nn23)c1 (centres undefined)	-1.69 (inactive)	–
COc1ccccc1-c1cc(N)n(S(=O)(=O)c2ccc([N+](=O)[O-])cc2)n1	-1.09 (inactive)	–
CCOC(=O)N1CCC(Nc2c(N3CCCC3)c(=O)c2=O)CC1	-1.12 (inactive)	–
CC1(C)NC(=O)N(CC(O)COc2ccccc2)C1=O (centres undefined)	-1.3 (inactive)	–
Cc1sc2nc3ccc(N4CCCC4)nn3c(=O)c2c1C	-1.02 (inactive)	–
COc1ccccc1-c1c(C)nn2c(N3CCOCC3)cc(C)nc12	1.18 (inactive)	–
CCCCN(C)C(=O)Cn1c(=O)oc2cc(S(=O)(=O)N3CC(C)CC(C)C3)ccc21 (centres undefined)	1.08 (inactive)	–
CCC(=O)Nc1nc2nc(C(C)(C)C)cc(=O)n2[nH]1	-1.74 (inactive)	–
CN(CC(=O)Nc1ccc2c(c1)OCO2)S(=O)(=O)c1ccc2c(c1)c(=O)n(C)c(=O)n2C	-1.32 (inactive)	–

— PubChem BioAssay AID1259240 (Keith Lab, Institute of Cancer Science, University of …, 2017)
